Here are results for 4 compounds from PubChem BioAssay (EPA / NIEHS).

Calls of active or inactive are those of the source. How the source made its calls: active means hit-call score of the fitted dose curve at least 0.9, where 1 is the maximum; inactive means score below 0.9.

What all share (settings): mRNA level, 48 h; actives raise or lower the signal
Read-out in assay [1]: DNA damage-inducible transcript 3 (DDIT3), DDIT3 (gene 1649)
The assay is described as follows: LTEA_HepaRG_DDIT3: Life Technologies and Expression Analysis (LTEA) Assay for DNA damage-inducible transcript 3 (DDIT3) using HepaRG (AID 2283488). The method in brief:
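qRT-PCR readout (Fluidigm TaqMan), housekeeping-normalized to ACTB, GAPDH, POLR2A. HepaRG cells, 48 h exposure, 8-point half-log series from 100 uM in 0.5% DMSO, duplicates. Gain or loss of signal fitted against DMSO baseline.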

Read-out in assay [2]: Pro-epidermal growth factor (Homo sapiens) (UniProt P01133)
The assay is described as follows: LTEA_HepaRG_EGF: Life Technologies and Expression Analysis (LTEA) Assay for Epidermal growth factor (EGF) using HepaRG (AID 2283489). The method in brief:
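HepaRG cells (~100,000/well, 48 h pre-culture) exposed in duplicate for 48 h in serum-free induction medium to 8 half-log concentrations up to 100 uM in 0.5% DMSO. EGF mRNA by qRT-PCR, normalized to ACTB/GAPDH/POLR2A; bidirectional fit versus DMSO.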

Read-out in assay [3]: Early growth response protein 1 (EGR1) transcription factor, EGR1 (gene 1958)
The experiment in a line: LTEA_HepaRG_EGR1: Life Technologies and Expression Analysis (LTEA) Assay for Early growth response protein 1 (EGR1) transcription factor using HepaRG (AID 2283490). The method in brief: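 EGR1 transcript levels quantified by qRT-PCR (Fluidigm arrays) against three housekeeping genes after 48 h chemical exposure of HepaRG cells. Eight-point half-log series topping at 100 uM, 0.5% DMSO vehicle, analyzed for gain or loss.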

Read-out in assay [4]: Ezrin (EZR), EZR (gene 7430)
The experiment in a line: LTEA_HepaRG_EZR: Life Technologies and Expression Analysis (LTEA) Assay for Ezrin (EZR) using HepaRG (AID 2283491). The method in brief: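 Gain or loss of EZR mRNA is scored relative to 0.5% DMSO in human HepaRG cultures treated 48 h with test chemicals in duplicate, eight half-log concentrations from 100 uM.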

Read-out in assay [5]: CYP3A5 (gene 1577)
The experiment in a line: LTEA_HepaRG_CYP3A5: Life Technologies and Expression Analysis (LTEA) Assay for CYP3A5 using HepaRG (AID 2283493). In outline:
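qRT-PCR read-out: CYP3A5 transcript in HepaRG lysates, housekeeping-normalized (ACTB/GAPDH/POLR2A), fitted bidirectionally against 0.5% DMSO baseline. Exposure 48 h, eight half-log concentrations up to 100 uM, duplicates.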

Read-out in assay [6]: Fatty Acid-Binding Protein 1 (FABP1), FABP1 (gene 2168)
The assay is described as follows: LTEA_HepaRG_FABP1: Life Technologies and Expression Analysis (LTEA) Assay for Fatty Acid-Binding Protein 1 (FABP1) using HepaRG (AID 2283494). The method in brief:
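FABP1 expression by TaqMan qRT-PCR, normalised to three housekeeping genes, in HepaRG cells after 48 h chemical treatment. Eight-point half-log series topping at 100 uM in 0.5% DMSO, duplicates; gain or loss fitted relative to vehicle.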

Read-out in assay [7]: Cytochrome P450 4A22 (Homo sapiens) (UniProt Q5TCH4)
The experiment in a line: LTEA_HepaRG_CYP4A22: Life Technologies and Expression Analysis (LTEA) Assay for Cytochrome P450 4A22 (CYP4A22) using HepaRG (AID 2283495). The method in brief: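 Differentiated HepaRG cells in serum-free induction medium exposed 48 h in duplicate to eight half-log concentrations up to 100 uM in 0.5% DMSO. CYP4A22 mRNA quantified by TaqMan qRT-PCR, normalized to ACTB, GAPDH and POLR2A; bidirectional fit versus DMSO.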

Read-out in assay [8]: Glutathione S-Transferase (GSTA2), GSTA2 (gene 2939)
The assay is described as follows: LTEA_HepaRG_GSTA2: Life Technologies and Expression Analysis (LTEA) Assay for Glutathione S-Transferase (GSTA2) using HepaRG (AID 2283497). The method in brief:
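GSTA2 transcript levels came from Fluidigm TaqMan qRT-PCR normalized to three housekeeping genes, fitted in both directions against DMSO. HepaRG cultures received chemicals for 48 h in serum-free induction medium (0.5% DMSO), 8 half-log concentrations up to 100 uM, duplicate.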

Read-out in assay [9]: Glutamate-cysteine ligase catalytic (GCLC), GCLC (gene 2729)
The experiment in a line: LTEA_HepaRG_GCLC: Life Technologies and Expression Analysis (LTEA) Assay for Glutamate-cysteine ligase catalytic (GCLC) using HepaRG (AID 2283498). The method in brief:
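Expression by TaqMan qRT-PCR, normalized to three housekeeping genes (ACTB, GAPDH, POLR2A), with up- or down-regulation fitted against DMSO. HepaRG cells dosed in duplicate for 48 h with 8 half-log concentrations up to 100 uM, vehicle 0.5% DMSO.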

Read-out in assay [10]: growth arrest and DNA damage 45 (GADD45G), GADD45G (gene 10912)
The assay is described as follows: LTEA_HepaRG_GADD45G: Life Technologies and Expression Analysis (LTEA) Assay for growth arrest and DNA damage 45 (GADD45G) using HepaRG (AID 2283499). In outline: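 Differentiated human HepaRG cells, 48 h post-plating, exposed 48 h in serum-free induction medium to 8 half-log concentrations (top 100 uM, 0.5% DMSO) in duplicate. GADD45G mRNA measured by Fluidigm TaqMan qRT-PCR, normalized to ACTB, GAPDH, POLR2A; bidirectional fit versus DMSO.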

Read-out in assay [11]: Glutathione S-transferase M3 (GSTM3), GSTM3 (gene 2947)
The assay is described as follows: LTEA_HepaRG_GSTM3: Life Technologies and Expression Analysis (LTEA) Assay for Glutathione S-transferase M3 (GSTM3) using HepaRG (AID 2283501). In outline: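 Differentiated human HepaRG cells were exposed in duplicate for 48 h in serum-free induction medium, 8 points from 100 uM top in half-log steps, 0.5% DMSO. GSTM3 mRNA was measured by TaqMan qRT-PCR, normalized to ACTB, GAPDH and POLR2A; bidirectional fit versus DMSO.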

Read-out in assay [12]: Hypoxia-inducible factor 1-alpha (Homo sapiens) (UniProt Q16665)
The assay is described as follows: LTEA_HepaRG_HIF1A: Life Technologies and Expression Analysis (LTEA) Assay for Hypoxia-inducible factor 1 (HIF1A) Trancription factor using HepaRG (AID 2283503). The method in brief:
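Gain- or loss-of-signal HIF1A mRNA changes are fitted against a DMSO baseline. HepaRG cultures receive eight concentrations, highest 100 uM, for 48 h in serum-free induction medium with 0.5% DMSO.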

Read-out in assay [13]: 3-Hydroxy-3-Methylglutaryl-CoA Synthase 2 (HMGCS2), HMGCS2 (gene 3158)
The experiment in a line: LTEA_HepaRG_HMGCS2: Life Technologies and Expression Analysis (LTEA) Assay for 3-Hydroxy-3-Methylglutaryl-CoA Synthase 2 (HMGCS2) using HepaRG (AID 2283504). In outline: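 Human HepaRG cells in serum-free induction medium were exposed in duplicate for 48 h to 8-point half-log series from 100 uM top in 0.5% DMSO. HMGCS2 mRNA measured by TaqMan qRT-PCR, normalised to ACTB, GAPDH, POLR2A; bidirectional fit versus DMSO.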

Read-out in assay [14]: HGF (gene 3082)
The experiment in a line: LTEA_HepaRG_HGF: Life Technologies and Expression Analysis (LTEA) Assay for Hepatocyte Growth Facto (HGF) using HepaRG (AID 2283505). The method in brief: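 Differentiated HepaRG cells in serum-free induction medium exposed 48 h in duplicate, 8 half-log concentrations from 100 uM in 0.5% DMSO. HGF mRNA by qRT-PCR, normalised to ACTB, GAPDH, POLR2A; bidirectional fitting.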

Read-out in assay [15]: Intercellular Adhesion Molecule 1 (ICAM1), ICAM1 (gene 3383)
The assay is described as follows: LTEA_HepaRG_ICAM1: Life Technologies and Expression Analysis (LTEA) Assay for Intercellular Adhesion Molecule 1 (ICAM1) using HepaRG (AID 2283507). The method in brief: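 Differentiated human HepaRG cells in serum-free induction medium exposed 48 h in duplicate to 8 half-log concentrations (top 100 uM, 0.5% DMSO). ICAM1 mRNA quantified by TaqMan qRT-PCR, normalized to ACTB, GAPDH and POLR2A; bidirectional fitting versus DMSO.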

Read-out in assay [16]: Glutamate-cysteine ligase regulatory (GCLM), GCLM (gene 2730)
The assay is described as follows: LTEA_HepaRG_GCLM: Life Technologies and Expression Analysis (LTEA) Assay for Glutamate-cysteine ligase regulatory (GCLM) using HepaRG (AID 2283500). In outline: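 HepaRG, 48 h dosing, 100 uM top, half-log x8, 0.5% DMSO vehicle. Readout: GCLM mRNA by TaqMan qRT-PCR, housekeeping-normalized (ACTB/GAPDH/POLR2A). Curves fit bidirectionally vs DMSO baseline.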

Read-out in assay [17]: Heat shock 70 kDa protein 1 (HSPA1A), gene 3303
The assay is described as follows: LTEA_HepaRG_HSPA1A: Life Technologies and Expression Analysis (LTEA) Assay for Heat shock 70 kDa protein 1 (HSPA1A) using HepaRG (AID 2283502). In outline:
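HepaRG, 48 h exposure, 8-pt half-log CRC from 100 uM in 0.5% DMSO, duplicates. Readout: TaqMan qRT-PCR of HSPA1A mRNA, housekeeping-normalized (ACTB/GAPDH/POLR2A). Bidirectional fit vs 0.5% DMSO baseline.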

Read-out in assay [18]: Cytochrome P450 7A1 (Homo sapiens) (UniProt P22680)
The assay is described as follows: LTEA_HepaRG_CYP7A1: Life Technologies and Expression Analysis (LTEA) Assay for Cytochrome P450 7A1 (CYP7A1) using HepaRG (AID 2283496). The method in brief:
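Using 0.5% DMSO as vehicle and baseline, chemicals were tested in duplicate over an 8-point range from 100 uM on HepaRG cells for 48 h; qRT-PCR signals were normalised to ACTB, GAPDH and POLR2A.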

Read-out in assay [19]: Insulin Like Growth Factor 1 (IGF1), IGF1 (gene 3479)
The experiment in a line: LTEA_HepaRG_IGF1: Life Technologies and Expression Analysis (LTEA) Assay for Insulin Like Growth Factor 1 (IGF1) using HepaRG (AID 2283506). In outline: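 qRT-PCR readout of IGF1 mRNA, normalized to three housekeeping genes, after 48 h chemical exposure of HepaRG cells. Concentrations: 8-point half-log series, top 100 uM, 0.5% DMSO vehicle. Gain or loss fitted against DMSO baseline.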

Hypoxia-inducible factor 1-alpha (Homo sapiens), sequence (Q16665 whole entry, looked up): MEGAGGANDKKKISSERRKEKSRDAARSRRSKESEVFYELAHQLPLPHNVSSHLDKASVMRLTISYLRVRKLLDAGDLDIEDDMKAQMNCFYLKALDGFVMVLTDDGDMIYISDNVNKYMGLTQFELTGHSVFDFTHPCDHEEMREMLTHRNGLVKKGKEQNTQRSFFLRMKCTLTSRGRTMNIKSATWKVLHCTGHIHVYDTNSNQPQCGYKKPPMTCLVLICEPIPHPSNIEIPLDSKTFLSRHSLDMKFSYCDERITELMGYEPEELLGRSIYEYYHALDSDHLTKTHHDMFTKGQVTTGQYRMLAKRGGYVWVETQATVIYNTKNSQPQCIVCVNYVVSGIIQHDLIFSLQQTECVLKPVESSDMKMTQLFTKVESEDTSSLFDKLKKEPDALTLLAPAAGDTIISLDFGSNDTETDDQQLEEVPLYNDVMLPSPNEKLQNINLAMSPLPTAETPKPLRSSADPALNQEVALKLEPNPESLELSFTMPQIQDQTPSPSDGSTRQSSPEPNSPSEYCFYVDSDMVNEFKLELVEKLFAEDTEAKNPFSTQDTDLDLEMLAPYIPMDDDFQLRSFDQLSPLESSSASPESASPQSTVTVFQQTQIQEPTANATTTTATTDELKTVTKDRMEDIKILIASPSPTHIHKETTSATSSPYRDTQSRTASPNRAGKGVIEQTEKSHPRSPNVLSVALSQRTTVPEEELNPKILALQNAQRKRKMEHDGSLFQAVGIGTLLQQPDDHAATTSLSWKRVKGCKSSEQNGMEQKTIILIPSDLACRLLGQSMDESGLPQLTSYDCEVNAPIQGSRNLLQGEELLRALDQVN

For `C[N+]1(C)CCCCC1`, the compound was called inactive in assay [1], in assay [2], in assay [3], in assay [4], in assay [5] and in assay [6]. In addition, the call in [7], in assay [8], in [9], in [10], in assay [11] and in assay [12] was inactive. The compound was called inactive in assay [13], in assay [14] and in assay [15].
With `COc1cccc(C(=O)NN(C(=O)c2cc(C)cc(C)c2)C(C)(C)C)c1C`, the result in [1], in assay [2], in [3], in [4], in assay [5] and in assay [6] was inactive. Moreover, the compound was called inactive in [7], in assay [8], in [9], in assay [10], in assay [16] and in [17]. Further, the result in [12], in [13], in assay [14] and in assay [15] was inactive.
Take `O=C(O)c1cc(Oc2ccc(C(F)(F)F)cc2Cl)ccc1[N+](=O)[O-]`: the compound was classed as inactive in assay [1], in assay [2], in assay [3], in assay [4], in assay [7] and in [18]. The result in assay [8], in assay [9], in assay [10], in [16], in assay [12] and in [14] was inactive. In [15], the result was inactive. The AC50 was 50 µM (active) in [5], 20.3 µM (active) in [6] and 50 µM (active) in assay [13].
Take `CNc1cnn(-c2cccc(C(F)(F)F)c2)c(=O)c1Cl`: the outcome in assay [1], in assay [3], in [4], in [5], in assay [7] and in assay [8] was inactive. Besides, the outcome in [10], in [11], in assay [17], in assay [12], in assay [14] and in [15] was inactive. Besides, the AC50 is 29.8 µM (active) in [2]; 26 µM (active) in assay [6]; 28 µM (active) in [9]; 30.1 µM (active) in assay [16]; 9.92 µM (active) in [13]; 36.9 µM (active) in assay [19].
